# From PubChem BioAssay (NCATS)
# Results filed as inconclusive are left out. Entries that show only a call come without a potency. The source made the active and inactive calls. Unless noted, calls follow the shape of the dose curve; as a rule, active = well fitted curve in the direction sought with a large enough effect; inconclusive = small, poorly fitted or top-dose-only effect, or another doubt; inactive = no such curve, though single readings can be large; an effect the other way counts as inactive or inconclusive.
# Columns and labels:
# [1] = target: ATP-dependent 6-phosphofructokinase (Trypanosoma brucei brucei) (UniProt O15648); experiment: qHTS Assay to Find Inhibitors of T. brucei phosphofructokinase: hit validation (AID 492961);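 also: luminescence reports ADP formed as PFK phosphorylates fructose-6-phosphate with ATP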; conditions: T. brucei PFK, ADP-Glo luminescence; series mostly up to 51.4 µM
# Sequence of ATP-dependent 6-phosphofructokinase (Trypanosoma brucei brucei) (O15648 whole entry, looked up): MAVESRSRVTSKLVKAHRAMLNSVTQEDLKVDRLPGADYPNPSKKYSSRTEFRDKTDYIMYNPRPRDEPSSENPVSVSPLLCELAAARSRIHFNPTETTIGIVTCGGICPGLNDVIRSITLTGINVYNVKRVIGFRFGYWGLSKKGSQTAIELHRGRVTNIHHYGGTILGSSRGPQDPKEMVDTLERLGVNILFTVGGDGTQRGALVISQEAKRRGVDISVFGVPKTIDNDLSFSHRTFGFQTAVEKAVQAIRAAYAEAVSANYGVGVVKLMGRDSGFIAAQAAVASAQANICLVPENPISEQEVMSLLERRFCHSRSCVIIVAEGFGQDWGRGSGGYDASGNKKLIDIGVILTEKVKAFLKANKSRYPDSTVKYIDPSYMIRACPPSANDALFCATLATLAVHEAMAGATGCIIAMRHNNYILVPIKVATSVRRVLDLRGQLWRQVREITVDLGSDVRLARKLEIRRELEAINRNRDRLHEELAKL
# Method in brief: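 PFK 1.25 nM, F6P 0.5 mM, ATP 0.1 mM, MgCl2 5 mM, 0.1 M TEA pH 8.0, Tween20 0.01%, BSA 0.1%; 45 min RT. ADP-Glo two-step detection, luminescence. qHTS titration; curve fitting with curve-class categorization.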
# [2] = target: D(1A) dopamine receptor (Homo sapiens) (UniProt P21728); experiment: HTS Assay for Allosteric Agonists of the Human D1 Dopamine Receptor: Primary Screen for Potentiators (AID 488982); conditions: HEK293 T-REx D1 inducible cells, calcium flux, kinetic fluorescence; series mostly up to 8.37 µM
# Sequence of D(1A) dopamine receptor (Homo sapiens) (P21728 whole entry, looked up): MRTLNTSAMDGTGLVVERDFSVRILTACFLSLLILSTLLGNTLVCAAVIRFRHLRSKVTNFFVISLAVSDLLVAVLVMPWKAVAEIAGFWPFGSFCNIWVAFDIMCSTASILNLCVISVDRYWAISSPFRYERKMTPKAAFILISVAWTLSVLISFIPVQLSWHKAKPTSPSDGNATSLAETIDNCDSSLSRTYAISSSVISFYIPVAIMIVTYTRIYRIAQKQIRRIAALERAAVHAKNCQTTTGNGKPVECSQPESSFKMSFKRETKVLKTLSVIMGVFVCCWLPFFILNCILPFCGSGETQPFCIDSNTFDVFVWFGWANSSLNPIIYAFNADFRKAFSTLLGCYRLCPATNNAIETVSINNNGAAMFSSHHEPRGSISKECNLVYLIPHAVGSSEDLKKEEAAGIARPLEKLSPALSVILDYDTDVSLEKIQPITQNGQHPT
# Method in brief: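 Tetracycline-induced HEK293 T-REx cells force-coupled to calcium signalling were incubated overnight at 30 C and dye-loaded at room temperature. Calcium flux over 180 s after compound addition flagged agonists; a further 180 s read after EC20 dopamine flagged potentiators.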
# [3] = target: D(1A) dopamine receptor (Homo sapiens) (UniProt P21728); experiment: HTS Assay for Allosteric Agonists of the Human D1 Dopamine Receptor: Primary Screen for Antagonists (AID 488983); conditions: D1 receptor cell assay, antagonist mode, qHTS titration; series mostly up to 41.8 µM;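 also: calcium flux response to an EC80 dopamine challenge measured with no-wash dye; nearly all actives have a fitted effect of over 65% in size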; also: potency is read from the fitted curve at half-maximal effect
# Method in brief: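 Cells are induced with tetracycline and incubated overnight at 30 C, then loaded with calcium dye for 30 to 90 minutes at room temperature. Compound addition is followed by a 180 s read, then an EC80 dopamine addition and another 180 s read.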
# [4] = Validation screen for small molecules that induce genotoxicity in human embryonic kidney (HEK293T) cells expressing luciferase-tagged ELG1 (AID 493106); conditions: luminescence; series mostly up to 46.1 µM
# Method in brief: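 Luminescence from an ELG1-luciferase fusion serves as the read-out, rising when genetic stress elevates ELG1 protein. HEK293T reporter cells (2,000 per well) received 23 nL compound, incubated 16 hr at 37 °C, then ONE-Glo for 30 min at room temperature.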
# [5] = target: ATPase family AAA domain-containing protein 5 (Homo sapiens) (UniProt Q96QE3); experiment: Validation screen for small molecules that inhibit ELG1-dependent DNA repair in human embryonic kidney (HEK293T) cells expressing luciferase-tagged ELG1 (AID 493107); conditions: HEK293T ELG1-luciferase level, luminescence, 5-fluorouridine co-treatment, 16 h; series mostly up to 46.1 µM; also: nearly all actives have a fitted effect of over 70% in size; also: potency is read from the fitted curve at half-maximal effect
# Sequence of ATPase family AAA domain-containing protein 5 (Homo sapiens) (Q96QE3 whole entry, looked up, the tested form may be a part): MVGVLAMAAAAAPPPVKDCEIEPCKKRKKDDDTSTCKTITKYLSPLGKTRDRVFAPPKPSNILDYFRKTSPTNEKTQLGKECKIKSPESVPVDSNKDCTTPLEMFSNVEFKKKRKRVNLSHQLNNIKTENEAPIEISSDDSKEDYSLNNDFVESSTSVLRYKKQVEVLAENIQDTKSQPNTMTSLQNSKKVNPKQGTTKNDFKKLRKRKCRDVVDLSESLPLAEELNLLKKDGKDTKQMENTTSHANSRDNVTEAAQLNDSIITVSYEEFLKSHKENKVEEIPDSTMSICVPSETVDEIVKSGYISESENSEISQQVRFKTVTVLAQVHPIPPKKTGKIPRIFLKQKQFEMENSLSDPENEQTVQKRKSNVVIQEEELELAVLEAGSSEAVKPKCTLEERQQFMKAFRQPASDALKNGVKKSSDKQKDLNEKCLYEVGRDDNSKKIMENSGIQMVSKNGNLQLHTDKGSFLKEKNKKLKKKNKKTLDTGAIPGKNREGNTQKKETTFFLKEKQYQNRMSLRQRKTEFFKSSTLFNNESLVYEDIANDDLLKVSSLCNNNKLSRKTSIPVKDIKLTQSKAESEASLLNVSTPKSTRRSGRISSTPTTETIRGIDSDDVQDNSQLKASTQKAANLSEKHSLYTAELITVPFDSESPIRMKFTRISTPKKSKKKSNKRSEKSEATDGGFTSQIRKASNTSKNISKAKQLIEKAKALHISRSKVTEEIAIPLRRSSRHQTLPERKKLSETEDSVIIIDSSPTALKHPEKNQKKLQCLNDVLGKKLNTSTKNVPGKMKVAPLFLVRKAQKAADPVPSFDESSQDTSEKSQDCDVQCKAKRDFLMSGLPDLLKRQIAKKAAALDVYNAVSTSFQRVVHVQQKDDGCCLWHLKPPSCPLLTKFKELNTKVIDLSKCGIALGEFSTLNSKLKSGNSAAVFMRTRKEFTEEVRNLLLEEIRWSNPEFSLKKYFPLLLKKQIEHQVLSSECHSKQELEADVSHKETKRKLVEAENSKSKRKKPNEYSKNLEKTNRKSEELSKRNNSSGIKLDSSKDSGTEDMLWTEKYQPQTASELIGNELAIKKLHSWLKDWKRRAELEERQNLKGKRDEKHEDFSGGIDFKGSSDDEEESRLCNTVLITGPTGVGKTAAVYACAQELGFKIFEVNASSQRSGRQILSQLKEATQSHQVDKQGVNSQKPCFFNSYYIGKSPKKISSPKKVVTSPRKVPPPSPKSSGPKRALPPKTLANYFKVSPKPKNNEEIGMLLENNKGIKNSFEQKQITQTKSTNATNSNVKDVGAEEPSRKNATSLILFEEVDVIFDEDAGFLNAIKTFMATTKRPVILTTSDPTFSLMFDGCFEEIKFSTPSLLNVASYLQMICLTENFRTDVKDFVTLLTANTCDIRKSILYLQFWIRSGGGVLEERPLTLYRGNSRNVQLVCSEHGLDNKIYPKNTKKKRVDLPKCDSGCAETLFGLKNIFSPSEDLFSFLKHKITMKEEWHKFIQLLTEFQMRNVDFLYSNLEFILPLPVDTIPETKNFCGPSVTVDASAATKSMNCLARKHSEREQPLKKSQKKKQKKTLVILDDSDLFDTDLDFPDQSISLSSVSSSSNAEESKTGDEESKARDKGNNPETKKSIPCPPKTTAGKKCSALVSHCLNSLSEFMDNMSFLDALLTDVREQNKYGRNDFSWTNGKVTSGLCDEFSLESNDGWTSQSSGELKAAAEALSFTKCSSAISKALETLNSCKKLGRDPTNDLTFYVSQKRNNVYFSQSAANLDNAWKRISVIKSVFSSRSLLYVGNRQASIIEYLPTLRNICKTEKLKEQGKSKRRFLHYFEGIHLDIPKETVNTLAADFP
# Method in brief: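 Luminescence from ONE-Glo, developed 30 min at room temperature, served as read-out of ELG1-luciferase levels. Beforehand, reporter HEK293T cells received 5-fluorouridine plus test compound for 16 hr at 37 °C.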
# [6] = target: Thyrotropin-releasing hormone receptor (Homo sapiens) (UniProt P34981); experiment: qHTS for Small Molecule Agonists and Allosteric Enhancers of Human TRH Receptor: Validation Screen for Agonists (AID 493127;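 active = calcium activation more than 3 SD above the typical response in the agonist read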;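 also: intracellular calcium rise by fluo-8 fluorescence before TRH EC20 addition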); conditions: TRH receptor agonist cell assay; at 2 µM; stronger effect = higher value
# Sequence of Thyrotropin-releasing hormone receptor (Homo sapiens) (P34981 whole entry, looked up): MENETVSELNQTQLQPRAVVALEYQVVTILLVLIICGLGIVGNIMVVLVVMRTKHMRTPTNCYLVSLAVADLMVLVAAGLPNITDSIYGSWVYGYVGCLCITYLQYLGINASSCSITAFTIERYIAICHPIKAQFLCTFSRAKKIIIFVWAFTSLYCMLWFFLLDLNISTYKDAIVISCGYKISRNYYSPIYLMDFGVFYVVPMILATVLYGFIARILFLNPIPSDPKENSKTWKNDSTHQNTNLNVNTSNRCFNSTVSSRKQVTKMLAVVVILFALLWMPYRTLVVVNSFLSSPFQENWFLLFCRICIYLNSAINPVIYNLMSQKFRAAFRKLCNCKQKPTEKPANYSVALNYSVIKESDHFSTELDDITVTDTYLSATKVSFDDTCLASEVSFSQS
# Method in brief: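 Cells 2000/well, 10% FCS, 18 h 33.5C/5% CO2 → fluo-8 Ca dye, RT 30 min–1.5 h → FDSS baseline 10 × 1 s → compound added → 230 cycles (1 s/cycle) agonist mode. TRH controls.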
# [7] = Nrf2 qHTS screen for inhibitors: Validation (AID 493153; active = well fitted inhibition curve with a large enough effect in the main read-out, with a control signal flat, not every such curve was filed as active; also: potency is read from the fitted curve at half-maximal effect); conditions: A549 ARE-Fluc reporter, 18-24 h; Potency: luciferase luminescence; viability change: measured here: cytotoxicity max response; luciferase luminescence, at 46.1 µM (top of the series)
# Method in brief: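 Luminescence from an ARE-firefly luciferase reporter in A549 cells gives Nrf2 inhibition; an earlier CellTiter-Fluor fluorescent read flags cytotoxicity. Cells in 5% FBS OPTI-MEM received compound dilution series for 18-24 h at 37°C.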
# [8] = qHTS for Inhibitors of Cell Surface uPA Generation: Validation Assay (AID 493164); conditions: mouse cells, plasminogen activation; series mostly up to 38.3 µM
# Method in brief: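 RAW 264.7 cells (4000/well) were plated overnight, then exposed for 18 h at 37 C, 5% CO2 to compounds in a 7-point 1:5 titration (2.45 nM–38.3 uM final). Intracellular ATP was read by ATP-Lite luminescence.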
# [9] = target: Galactokinase (Homo sapiens) (UniProt P51570); experiment: qHTS Validation Assay for Inhibitors of Human Galactokinase (GALK) (AID 493189); conditions: purified human GALK enzyme activity, qHTS 7-point titration; series mostly up to 57.5 µM
# Sequence of Galactokinase (Homo sapiens) (P51570 whole entry, looked up): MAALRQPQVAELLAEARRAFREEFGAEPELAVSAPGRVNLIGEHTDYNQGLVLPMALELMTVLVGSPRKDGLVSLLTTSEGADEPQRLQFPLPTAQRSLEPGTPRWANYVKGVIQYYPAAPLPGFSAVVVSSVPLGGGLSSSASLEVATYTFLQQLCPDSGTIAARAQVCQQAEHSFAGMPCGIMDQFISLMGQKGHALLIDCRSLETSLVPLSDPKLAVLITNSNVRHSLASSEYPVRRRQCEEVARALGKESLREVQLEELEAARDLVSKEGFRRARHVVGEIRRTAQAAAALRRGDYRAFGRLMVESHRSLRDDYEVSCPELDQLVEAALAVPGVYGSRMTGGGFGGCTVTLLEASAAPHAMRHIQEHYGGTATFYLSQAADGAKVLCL
# Method in brief: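 Luminescence from leftover ATP (Kinase-Glo Plus, 10 min) served as read-out after a 1 h room-temperature reaction of 5 nM GALK, 100 uM galactose and 35 uM ATP at pH8.0.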
# [10] = Validation screen for small molecules that induce DNA re-replication in SW480 colon adenocarcinoma cells (AID 504364); conditions: DNA re-replication phenotype (high-content imaging); series mostly up to 46.1 µM
# Method in brief: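 250 cells/well; compound pinned in; 48 hr, 37 C, 5% CO2; Hoechst added, 40 min; nuclear fluorescence imaged, 405 ex / 500-530 em; re-replication scored as increase in high-intensity nuclei.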
smiles,measurement,setting,value
CCCCCCCCCCCCCCCC[n+]1ccccc1,outcome,[1],inactive
CN1CCC(Nc2ncc3ncnc(Nc4ccc(F)c(Cl)c4)c3n2)CC1,outcome,[1],inactive
O=C1NC(c2cccc([N+](=O)[O-])c2)=CCN1c1ccccc1O,outcome,[2],inactive
same,Potency,[3],inactive
same,outcome,[4],inactive
same,Potency,[5],inactive
same,activation,[6],1.25% (inactive)
same,Potency,[7],inactive
same,viability change,[7],-1.13%
same,outcome,[8],inactive
same,outcome,[9],inactive
same,outcome,[10],inactive
COC(=O)C1=CO[C@@H](O)[C@@H]2C(CO)=CC[C@H]12,outcome,[2],inactive
same,Potency,[3],inactive
same,outcome,[4],inactive
same,Potency,[5],inactive
same,Potency,[7],inactive
same,viability change,[7],-6.84%
same,outcome,[8],inactive
CCN(CC)CCNC(=O)c1ccc(NS(C)(=O)=O)cc1,outcome,[2],inactive
same,Potency,[3],inactive
same,outcome,[4],inactive
same,Potency,[5],inactive
same,Potency,[7],inactive
same,viability change,[7],5.75%
same,outcome,[8],inactive
O=C1NC(=O)/C(=C/c2ccc3c(c2)OC(F)(F)O3)S1,outcome,[2],inactive
same,Potency,[3],inactive
same,Potency,[7],inactive
same,viability change,[7],-9.96%
same,outcome,[8],inactive
CCCCCCCCCCCCCC[N+](C)(C)C,outcome,[1],inactive
C[N+](C)(C)CCO,outcome,[2],inactive
same,Potency,[3],inactive
same,outcome,[4],inactive
same,Potency,[5],inactive
same,Potency,[7],inactive
same,viability change,[7],-3.89%
same,outcome,[8],inactive
same,outcome,[9],inactive
same,outcome,[10],inactive
O=S(=O)(O)c1ccc2nc(-c3ccccc3)[nH]c2c1,outcome,[1],inactive
Nc1ccc2cc3ccc(N)cc3nc2c1,outcome,[1],inactive
O=[N+]([O-])c1ccc(O)c2ncccc12,outcome,[1],inactive
Brc1ccc([C@H]2CN3CCSC3=N2)cc1,outcome,[2],inactive
same,Potency,[3],inactive
same,outcome,[4],inactive
same,Potency,[5],inactive
same,activation,[6],-2.94% (inactive)
same,Potency,[7],inactive
same,viability change,[7],-0.405%
same,outcome,[8],inactive
same,outcome,[9],inactive
same,outcome,[10],inactive
O=C(Nc1ccc(Cl)cc1)Nc1ccc(Cl)c(Cl)c1,outcome,[1],inactive
Cn1cnc2c(NCc3ccccc3)nc(NCCO)nc21,outcome,[2],inactive
same,Potency,[3],inactive
same,outcome,[4],inactive
same,Potency,[5],inactive
same,activation,[6],0.188% (inactive)
same,Potency,[7],inactive
same,viability change,[7],8.36%
same,outcome,[8],inactive
same,outcome,[9],inactive
same,outcome,[10],inactive
NC(N)=NCCCCN=C(N)N,outcome,[2],inactive
same,Potency,[3],inactive
same,outcome,[4],inactive
same,Potency,[5],inactive
same,activation,[6],0.938% (inactive)
same,Potency,[7],inactive
same,viability change,[7],2.98%
same,outcome,[8],inactive
same,outcome,[9],inactive
same,outcome,[10],inactive
COc1cccc2c1[C@@H]1CN(CCCCn3c(=O)[nH]c4c(sc5ncc(-c6ccccc6)nc54)c3=O)C[C@@H]1CO2,outcome,[2],inactive
same,Potency,[3],inactive
same,outcome,[4],inactive
same,Potency,[5],23.1 µM (active)
same,activation,[6],0.5% (inactive)
same,outcome,[8],inactive
same,outcome,[9],inactive
same,outcome,[10],inactive
COc1ccccc1N1CCN(CCN2C(=O)CC3(CCCC3)CC2=O)CC1,outcome,[2],inactive
same,Potency,[3],inactive
same,outcome,[4],inactive
same,Potency,[5],inactive
same,activation,[6],2.31% (inactive)
same,Potency,[7],inactive
same,viability change,[7],9.42%
same,outcome,[8],inactive
same,outcome,[9],inactive
same,outcome,[10],inactive
N[C@@H](Cn1ccc(=O)c(O)c1)C(=O)O,outcome,[2],inactive
same,Potency,[3],inactive
same,outcome,[4],inactive
same,Potency,[5],inactive
same,outcome,[8],inactive
Nc1c2ccccc2nc2ccccc12,outcome,[1],inactive
CC(NCCC(c1ccccc1)c1ccccc1)c1ccccc1 (configuration not stated),outcome,[1],inactive
CN(C)c1cc2c(Nc3ccc4c(cnn4Cc4ccccc4)c3)ncnc2cn1,outcome,[2],inactive
same,Potency,[3],inactive
same,outcome,[4],inactive
same,activation,[6],2.12% (inactive)
same,outcome,[8],inactive
same,outcome,[9],inactive
CC(C)N(CCC(=O)c1ccc2ccccc2c1)Cc1ccccc1,outcome,[2],inactive
same,outcome,[4],inactive
same,activation,[6],3.12% (inactive)
same,Potency,[7],inactive
same,viability change,[7],-0.356%
same,outcome,[8],inactive
same,outcome,[9],inactive
same,outcome,[10],inactive
Clc1ccc2c(c1)N=C(N1CCNCC1)c1ccccc1N2,Potency,[3],0.562 µM (active)
same,outcome,[4],inactive
same,Potency,[5],inactive
same,Potency,[7],inactive
same,viability change,[7],1.81%
same,outcome,[8],inactive
O=[N+]([O-])c1ccc(-c2nc(-c3ccc(F)cc3)c(-c3ccncc3)[nH]2)cc1,Potency,[3],inactive
same,outcome,[4],inactive
same,activation,[6],4.88% (inactive)
same,Potency,[7],16.4 µM (active)
same,viability change,[7],-1.66%
same,outcome,[8],inactive
same,outcome,[9],inactive
same,outcome,[10],inactive
C[C@]12CCC(=O)C=C1CC[C@@H]1[C@@H]2[C@@H](O)C[C@@]2(C)[C@H]1CC[C@]2(O)C(=O)COC(=O)CCC(=O)O,activation,[6],-0.0625% (inactive)
same,outcome,[9],inactive
same,outcome,[10],inactive
Cc1nn(-c2ccccc2)c(C)c1/C=N/N1CCN(Cc2ccccc2)CC1,outcome,[2],inactive
same,Potency,[3],inactive
same,outcome,[4],inactive
same,Potency,[7],inactive
same,viability change,[7],-3.49%
same,outcome,[8],inactive
Nc1ncnc2nc[nH]c12,outcome,[1],inactive
Nc1ncnc2n[nH]c(Nc3ccc(F)cc3)c12,outcome,[2],inactive
same,Potency,[3],inactive
same,outcome,[4],inactive
same,outcome,[8],inactive
